Reference: PubChem BioAssay (Tox21)
Inconclusive results are not listed. Calls of active or inactive are those of the source. Unless noted, the call rests on the fitted dose curve; in most records, active means well fitted curve in the direction sought with a large enough effect in the repeat runs; inconclusive means weak or mixed curves; inactive means no such curve, though single readings can be large; an effect the other way counts as inactive or inconclusive.

How the values were obtained:
[1] = qHTS assay to identify small molecule antagonists of the estrogen receptor alpha (ER-alpha) signaling pathway using the BG1 cell line in the presence of 0.1 nM 17-beta-estradiol - cell viability counter screen (AID 1259241); further: nearly all actives have a fitted effect of over 40% in size
Summary of the method: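 VM7Luc4E2 cells (endogenous ER-alpha, 4×ERE-luciferase), hormone-starved 5 days in charcoal-stripped FBS, were treated with compounds plus 0.1 nM 17beta-estradiol for 22 hr at 37C; viability read in same wells as CellTiter-Fluor live-cell protease fluorescence.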

[2] = qHTS assay to identify small molecule antagonists of the androgen receptor (AR) signaling pathway using the MDA cell line in the presence of 0.5 nM R1881 - cell viability counter screen (AID 1259242); further: nearly all actives have a fitted effect of over 45% in size
Summary of the method: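 MDA-kb2 cells (MMTV-luciferase, AR/GR responsive) were treated with compounds plus 0.5 nM R1881 (final) for 16 hr at 37C, 0% CO2. Viability was then read in the same wells as live-cell protease fluorescence (CellTiter-Fluor, 30 min).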

[3] = target: Estrogen receptor (Homo sapiens) (UniProt P03372); experiment: qHTS assay to identify small molecule antagonists of the estrogen receptor alpha (ER-alpha) signaling pathway using the BG1 cell line in the presence of 0.1 nM 17-beta-estradiol (AID 1259244); further: nearly all actives have a fitted effect of over 50% in size
Sequence of Estrogen receptor (Homo sapiens) (P03372 whole entry, looked up): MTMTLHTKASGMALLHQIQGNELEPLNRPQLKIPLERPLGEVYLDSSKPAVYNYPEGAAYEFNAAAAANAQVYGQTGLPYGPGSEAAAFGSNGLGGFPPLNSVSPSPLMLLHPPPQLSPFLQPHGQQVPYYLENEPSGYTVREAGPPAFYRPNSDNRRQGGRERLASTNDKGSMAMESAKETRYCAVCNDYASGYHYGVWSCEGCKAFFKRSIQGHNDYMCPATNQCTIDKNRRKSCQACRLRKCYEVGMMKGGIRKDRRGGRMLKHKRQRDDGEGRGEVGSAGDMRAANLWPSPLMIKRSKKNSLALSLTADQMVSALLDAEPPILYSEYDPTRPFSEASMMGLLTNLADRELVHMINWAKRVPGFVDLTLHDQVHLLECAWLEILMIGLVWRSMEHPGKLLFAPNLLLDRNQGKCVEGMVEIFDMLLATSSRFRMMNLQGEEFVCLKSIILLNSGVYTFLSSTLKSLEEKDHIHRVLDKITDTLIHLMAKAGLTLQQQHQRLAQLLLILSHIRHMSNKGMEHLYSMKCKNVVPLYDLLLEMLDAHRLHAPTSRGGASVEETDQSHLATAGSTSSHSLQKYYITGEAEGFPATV
Summary of the method: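 VM7Luc4E2 cells (endogenous full-length ER-alpha, 4×ERE-luciferase), kept 5 days in phenol red-free, charcoal-stripped FBS medium; 4,000 cells/well. Compounds added with 0.1 nM (final) 17beta-estradiol, 22 hr at 37C; luminescence read with ONE-Glo after 30 min.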

[4] = qHTS assay to identify small molecule HDAC inhibitors (AID 1259364); further: top concentration of the series differs between compounds; nearly all actives have a fitted effect of over 45% in size
Summary of the method: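 Wild-type HCT-116 cells, plated overnight at 37 C, exposed to compounds 2 hr at 37 C; luminogenic HDAC-Glo substrate then added 30 min at room temperature. Luminescence reports relative endogenous class I/II HDAC activity.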

[5] = qHTS assay to identify small molecule HDAC inhibitors - cell viability counter screen (AID 1259365); further: series mostly up to about 92 µM; nearly all actives have a fitted effect of over 50% in size
Summary of the method: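 Wild-type HCT-116 cells were seeded at 1,500 per well, incubated overnight at 37 C, then exposed to compounds in DMSO for 2hr. Viability was read by CellTiter-Glo luminescence after 30min at room temperature.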

[6] = qHTS assay to identify small molecule antagonists of the sonic hedgehog signaling (Shh) pathway - cell viability counter screen (AID 1259367); further: nearly all actives have a fitted effect of over 55% in size; further: potency means the concentration at half of the fitted maximal effect
Summary of the method: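 After a 4 hr settling period, 3T3 Gli1-Luc cells were treated with DMSO-dissolved chemicals and conditioned medium, kept 24 hr at 37C in 5% CO2, and assayed for viability by CellTiter-Fluor fluorescence following 1 hr reagent incubation.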

[7] = qHTS assay to identify small molecule agonists of the sonic hedgehog signaling (Shh) pathway (AID 1259368; calls by dose curve; further: series mostly up to about 92 µM; nearly all actives have a fitted effect of over 15% in size)
Summary of the method: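 NIH/3T3-derived 3T3Gli1-Luc cells with stably integrated Gli1-driven firefly luciferase, 2,000 cells/well, compounds added after 4 hr. Incubated 24 hr at 37C, 5% CO2; luminescence read after 30 min with luciferase reagent at room temperature.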

[8] = qHTS assay to identify small molecule antagonists of the sonic hedgehog signaling (Shh) pathway (AID 1259369; calls by dose curve; further: nearly all actives have a fitted effect of over 45% in size; further: potency means the concentration at half of the fitted maximal effect)
Summary of the method: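 NIH/3T3-derived Gli1-Luc reporter cells plated 4 h, dosed with compound, then stimulated with conditioned medium for 24 h at 37 C. Firefly luciferase luminescence read after 30 min with detection reagent at room temperature.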

[9] = target: Estrogen receptor beta (Homo sapiens) (UniProt Q92731); experiment: qHTS assay to identify small molecule antagonists of the estrogen receptor beta (ER-beta) signaling pathway (AID 1259378; active means well fitted inhibition curve with a large enough effect in the signal ratio in the repeat runs, not every such curve was filed as active; the % refers to the signal ratio)
Sequence of Estrogen receptor beta (Homo sapiens) (Q92731 whole entry, looked up): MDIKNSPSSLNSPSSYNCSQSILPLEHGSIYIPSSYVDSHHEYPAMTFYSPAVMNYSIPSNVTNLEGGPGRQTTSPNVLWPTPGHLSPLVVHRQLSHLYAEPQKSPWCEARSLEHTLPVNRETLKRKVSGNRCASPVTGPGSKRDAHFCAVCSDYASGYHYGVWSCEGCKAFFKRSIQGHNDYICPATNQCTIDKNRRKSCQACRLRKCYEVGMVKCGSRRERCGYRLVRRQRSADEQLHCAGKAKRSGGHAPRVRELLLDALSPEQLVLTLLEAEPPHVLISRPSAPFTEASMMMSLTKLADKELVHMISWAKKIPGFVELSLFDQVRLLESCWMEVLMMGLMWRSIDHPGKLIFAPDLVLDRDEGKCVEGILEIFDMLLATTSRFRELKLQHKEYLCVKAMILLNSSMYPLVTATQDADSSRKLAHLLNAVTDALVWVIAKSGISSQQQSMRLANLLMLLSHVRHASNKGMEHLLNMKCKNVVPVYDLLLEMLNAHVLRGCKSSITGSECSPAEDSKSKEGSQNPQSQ
Summary of the method: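 ER-beta-UAS-bla HEK293T (GripTite) cells in 2% charcoal-stripped FBS medium were preincubated 6 hr at 37C, dosed with compound, then stimulated with 1 nM E2 (final) for 16 hr; beta-lactamase reporter read by B/G FRET fluorescence after 2 hr substrate loading.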

[10] = qHTS assay to identify small molecule agonists of the androgen receptor (AR) signaling pathway in the presence of an antagonist - cell viability counter screen (AID 1259379);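 further: MDA-kb2 human breast cancer cells carrying an MMTV luciferase reporter; series mostly up to about 92 µM; nearly all actives have a fitted effect of over 25% in size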
Summary of the method: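 MDA-kb2 cells (MMTV-luciferase, AR/GR), 3,000/well, 5 h attachment, then 3.0 µM nilutamide (final) and compounds at 15 concentrations. Viability by CellTiter-Fluor fluorescence after 16 h at 37 °C, 0% CO2, in the reporter wells.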

[11] = qHTS assay to identify small molecule agonists of the estrogen receptor beta (ER-beta) signaling pathway - cell viability counter screen (AID 1259380); further: nearly all actives have a fitted effect of over 30% in size; further: potency means the concentration at half of the fitted maximal effect
Summary of the method: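 ER-beta-UAS-bla HEK293T cells in medium with 2% charcoal-stripped FBS, pre-incubated 6 hr, then treated 16 hr at 37C. Cytotoxicity read in the same wells by CellTiter-Glo luminescence after 30 min at room temperature.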

[12] = target: Estrogen receptor (Homo sapiens) (UniProt P03372); experiment: qHTS assay to identify small molecule agonists of the estrogen receptor alpha (ER-alpha) signaling pathway in the presence of an antagonist (AID 1259383; calls by dose curve; further: top concentration of the series differs between compounds; nearly all actives have a fitted effect of over 15% in size)
Summary of the method: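 VM7Luc4E2 cells express endogenous full-length ER-alpha with an ERE-luciferase reporter and were hormone-deprived for 5 days. Compounds at 15 concentrations were added with 10.0nM ICI-182,780 for 22hr at 37C. Luminescence was read with ONE-Glo.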

[13] = qHTS assay to identify small molecule agonists or antagonists of the thyroid stimulating hormone receptor (TSHR) signaling pathway - wild type cell line counter screen (AID 1259384; calls by dose curve)
Summary of the method: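 Wild-type HEK293 cells were plated 18 h at 37 C/5% CO2, pin-dosed with compound plus Ro20-1724 medium, held 30 min at room temperature, then given cAMP-d2 and anti-cAMP-cryptate; fluorescence was read after 1 h. Fifteen concentrations, triplicate.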

[14] = target: Thyrotropin receptor (Homo sapiens) (UniProt P16473); experiment: qHTS assay to identify small molecule antagonists of the thyroid stimulating hormone receptor (TSHR) signaling pathway (AID 1259385; calls by dose curve; further: nearly all actives have a fitted effect of over 20% in size; further: potency means the concentration at half of the fitted maximal effect)
Sequence of Thyrotropin receptor (Homo sapiens) (P16473 whole entry, looked up): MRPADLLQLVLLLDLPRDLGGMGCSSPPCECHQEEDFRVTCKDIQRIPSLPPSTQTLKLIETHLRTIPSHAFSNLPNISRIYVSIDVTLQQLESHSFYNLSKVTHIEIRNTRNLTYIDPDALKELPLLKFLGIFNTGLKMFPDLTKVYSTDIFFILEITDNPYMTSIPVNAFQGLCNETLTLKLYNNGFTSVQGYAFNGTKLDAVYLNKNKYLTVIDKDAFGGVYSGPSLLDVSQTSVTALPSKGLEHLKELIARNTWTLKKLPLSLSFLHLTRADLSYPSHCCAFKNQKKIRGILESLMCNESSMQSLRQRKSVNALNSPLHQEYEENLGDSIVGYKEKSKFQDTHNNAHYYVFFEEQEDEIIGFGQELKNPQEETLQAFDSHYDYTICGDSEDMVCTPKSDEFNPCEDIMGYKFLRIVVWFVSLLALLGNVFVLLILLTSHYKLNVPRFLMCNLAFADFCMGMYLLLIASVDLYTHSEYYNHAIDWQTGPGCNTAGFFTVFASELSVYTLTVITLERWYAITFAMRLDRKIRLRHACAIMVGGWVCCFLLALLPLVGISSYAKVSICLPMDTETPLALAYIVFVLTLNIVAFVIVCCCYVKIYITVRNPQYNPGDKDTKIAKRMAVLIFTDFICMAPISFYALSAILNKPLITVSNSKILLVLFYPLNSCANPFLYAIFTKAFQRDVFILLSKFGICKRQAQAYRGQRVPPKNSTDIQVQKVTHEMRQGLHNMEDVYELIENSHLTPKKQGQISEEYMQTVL
Summary of the method: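 TSHR-HEK293 cells were plated and held 18 h at 37C/5% CO2, then given compound plus Ro20-1724 and stimulated with TSH at 1.5 ng/mL final. After 30 min at room temperature, cAMP was detected with cAMP-d2/anti-cAMP-cryptate (1 h) by fluorescence.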

[15] = qHTS assay to identify small molecule agonists of the sonic hedgehog signaling (Shh) pathway - cell viability counter screen (AID 1259366); further: nearly all actives have a fitted effect of over 50% in size; further: potency means the concentration at half of the fitted maximal effect
Summary of the method: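 NIH/3T3-derived 3T3 Gli1-Luc cells (stable Gli1-responsive firefly luciferase reporter) were seeded, rested 4 hr at 37 C/5% CO2, then exposed to compounds in DMSO for 24 hr; viability was read by CellTiter-Fluor fluorescence in the same wells.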

[16] = qHTS assay to identify small molecule antagonists of the estrogen receptor beta (ER-beta) signaling pathway - cell viability counter screen (AID 1259382); further: series mostly up to about 92 µM; nearly all actives have a fitted effect of over 55% in size
Summary of the method: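 ER-beta-UAS-bla HEK293T cells in 2% charcoal-stripped FBS medium, treated with compound plus 1 nM 17-beta-estradiol for 16 h at 37C. Viability read by CellTiter-Glo luminescence after 30 min at room temperature in the same wells.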

[17] = target: Estrogen receptor beta (Homo sapiens) (UniProt Q92731); experiment: qHTS assay to identify small molecule agonists of the estrogen receptor beta (ER-beta) signaling pathway (AID 1259377; active means well fitted activation curve with a large enough effect in the signal ratio in the repeat runs, not every such curve was filed as active; the % refers to the signal ratio)
Summary of the method: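 ER-beta-UAS-bla HEK293T (GripTite) cells carrying a UAS-driven beta-lactamase reporter, in medium with 2% charcoal-stripped FBS, were exposed to compounds for 16 hr at 37C; LiveBLAzer B/G FRET substrate was then added and fluorescence read after 2 hours at room temperature.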

Measured: Potency

COP(=S)(OC)Oc1c(Cl)cc(C)cc1Cl
active: [14] 54.5 µM
inactive: [1] | [2] | [3] | [4] | [5] | [6] | [7] | [8] | [9] | [10] | [11] | [12] | [13]

COC(=O)c1ccccc1S(=O)(=O)NC(=O)N(C)c1nc(C)nc(OC)n1
inactive: [1] | [2] | [3] | [4] | [5] | [15] | [6] | [7] | [10] | [11] | [16] | [12]

Cc1cc(C)c(C(=O)P(=O)(C(=O)c2c(C)cc(C)cc2C)c2ccccc2)c(C)c1
inactive: [1] | [2] | [3] | [4] | [5] | [15] | [6] | [7] | [17] | [10] | [11] | [16] | [12] | [13] | [14]

NC(=O)O
inactive: [1] | [2] | [3] | [4] | [5] | [15] | [6] | [7] | [10] | [11] | [16] | [12] | [13] | [14]

CCOP(=O)(N=C1SCCS1)OCC
inactive: [1] | [2] | [3] | [4] | [5] | [15] | [6] | [7] | [17] | [9] | [10] | [12] | [13] | [14]

CC(=O)C(Cl)Cl
inactive: [1] | [2] | [3] | [4] | [5] | [15] | [6] | [7] | [8] | [10] | [11] | [16] | [13] | [14]

Nc1cc(Cl)ccc1O
active: [15] 59.1 µM | [6] 29.6 µM | [8] 1.67 µM
inactive: [1] | [2] | [3] | [4] | [5] | [7] | [10] | [16] | [12] | [13] | [14]

ClC(Cl)(Cl)C(Cl)(Cl)Cl
inactive: [1] | [2] | [3] | [4] | [5] | [6] | [7] | [8] | [17] | [9] | [10] | [11] | [16]

O=S(=O)(O)C(F)(F)C(F)(F)C(F)(F)C(F)(F)C(F)(F)C(F)(F)F
inactive: [1] | [2] | [3] | [4] | [5] | [15] | [6] | [7] | [8] | [10] | [11] | [16] | [12] | [13] | [14]

C1CCC(C2CCCCC2)CC1
active: [11] 38.6 µM
inactive: [1] | [2] | [3] | [4] | [5] | [15] | [6] | [8] | [17] | [9] | [10] | [12] | [13] | [14]
